Several values for one entry are separate records, joined by “and”; a condition that tells them apart may be missing. Equal values may be shown once. Results filed as inconclusive are left out. Where a call stands in place of a potency, no number is given. Some structures have more than one record in an assay (separate samples or runs), and their calls can disagree. Activity calls are given as the source filed them. Unless noted, calls come from the whole dose curve; as a rule, active = well fitted inhibition curve with a large enough effect in the repeat runs; inconclusive = weak or mixed curves; inactive = no such curve, though single readings can be large or run the other way.
Target: Acetylcholinesterase (Homo sapiens) (UniProt P22303)
Sequence (P22303 whole entry, looked up): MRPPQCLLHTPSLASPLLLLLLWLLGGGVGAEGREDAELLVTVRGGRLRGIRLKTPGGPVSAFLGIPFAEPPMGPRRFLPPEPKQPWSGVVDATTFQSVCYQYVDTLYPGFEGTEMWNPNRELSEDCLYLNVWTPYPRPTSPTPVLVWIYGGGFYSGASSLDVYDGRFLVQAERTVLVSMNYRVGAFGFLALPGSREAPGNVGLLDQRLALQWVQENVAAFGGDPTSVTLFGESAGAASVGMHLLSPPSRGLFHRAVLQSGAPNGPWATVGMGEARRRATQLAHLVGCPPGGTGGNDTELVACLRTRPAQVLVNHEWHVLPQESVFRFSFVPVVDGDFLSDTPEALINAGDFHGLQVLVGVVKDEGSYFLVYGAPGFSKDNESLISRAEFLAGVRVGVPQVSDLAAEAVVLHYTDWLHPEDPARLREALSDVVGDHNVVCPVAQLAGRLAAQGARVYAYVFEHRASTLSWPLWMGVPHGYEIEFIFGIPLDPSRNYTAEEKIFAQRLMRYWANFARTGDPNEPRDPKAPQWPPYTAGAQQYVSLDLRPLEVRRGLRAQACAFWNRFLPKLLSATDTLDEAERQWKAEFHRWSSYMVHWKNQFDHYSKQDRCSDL
Assay: Acetylcholinesterase (AChE) small molecule antagonists: enzyme-based qHTS assay (AID 1347397; calls by dose curve; note: nearly all actives have a fitted effect of over 55% in size)
Settings: Potency: AChE enzyme activity inhibition; series mostly up to 115 µM
Method in brief: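 First, recombinant human AChE (50 mU/mL as dispensed) received test compound or DMSO. Second, plates stood 30 min at room temperature. Third, DTNB and acetylthiocholine were added, followed by 10 min at room temperature and colorimetric detection.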

Compound | Potency
O=C(O)COc1ccc(Cl)cc1Cl | inactive
C[C@]12CCC(=O)C=C1CC[C@@H]1[C@@H]2CC[C@]2(C)C(=O)CC[C@@H]12 | inactive
C=CCOC(Cn1ccnc1)c1ccc(Cl)cc1Cl (centres undefined) | inactive
C1CCC(NC2CCCCC2)CC1 | inactive
Cc1cc(Cl)ccc1OCC(=O)O | inactive

Target: Acetylcholinesterase (Homo sapiens) (UniProt P22303)
Assay: Acetylcholinesterase (AChE) small molecule antagonists: fluorescence cell-based qHTS assay (AID 1347398; calls by dose curve; note: nearly all actives have a fitted effect of over 50% in size; note: potency is the fitted concentration of half-maximal effect)
Settings: SH-SY5Y cells; Potency: AChE activity; series mostly up to 115 µM
Method in brief: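 Homogeneous quantitative HTS format. SH-SY5Y cells seeded at 2,000 per well settle overnight at 37 C. Compound pretreatment runs 30 min (37 C, 5% CO2); substrate/probe mix then reacts 40 min at RT before reading 490/520 nm.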

Compound | Potency
O=C(O)COc1ccc(Cl)cc1Cl | inactive
C[C@]12CCC(=O)C=C1CC[C@@H]1[C@@H]2CC[C@]2(C)C(=O)CC[C@@H]12 | inactive
CCCCCCCCCCn1cc[n+](C)c1 | 35.7 µM (active) [middle of 6 runs]
C=CCOC(Cn1ccnc1)c1ccc(Cl)cc1Cl (centres undefined) | inactive
C1CCC(NC2CCCCC2)CC1 | inactive
Cc1cc(Cl)ccc1OCC(=O)O | inactive

Target: Cytochrome P450 2D6 (Homo sapiens) (UniProt P10635)
Sequence (P10635 whole entry, looked up): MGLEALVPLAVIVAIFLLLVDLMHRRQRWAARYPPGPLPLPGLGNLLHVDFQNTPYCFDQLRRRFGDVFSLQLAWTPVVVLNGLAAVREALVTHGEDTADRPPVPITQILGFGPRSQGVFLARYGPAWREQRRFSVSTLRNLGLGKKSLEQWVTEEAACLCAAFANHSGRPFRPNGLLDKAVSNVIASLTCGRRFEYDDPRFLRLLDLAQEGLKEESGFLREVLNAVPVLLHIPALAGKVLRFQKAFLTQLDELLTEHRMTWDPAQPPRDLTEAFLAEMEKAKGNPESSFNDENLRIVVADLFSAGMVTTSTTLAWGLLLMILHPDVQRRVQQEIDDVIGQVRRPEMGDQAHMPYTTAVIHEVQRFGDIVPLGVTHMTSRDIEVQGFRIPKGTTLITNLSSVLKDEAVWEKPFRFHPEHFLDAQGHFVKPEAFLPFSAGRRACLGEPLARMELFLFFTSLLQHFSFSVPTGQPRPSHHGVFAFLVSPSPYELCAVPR
Assay: Cytochrome P450 Family 2 Subfamily D Member 6 (CYP2D6) small molecule antagonists: luciferase reporter qHTS assay (AID 1671196); note: nearly all actives have a fitted effect of over 50% in size; note: potency is the fitted concentration of half-maximal effect
Settings: P450-Glo CYP2D6 enzyme assay, luciferin luminescence, 1 h; series mostly up to 115 µM
Method in brief: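 Test chemicals meet CYP2D6 plus proluciferin substrate (10 min, RT); NADPH regenerating solution then drives turnover for 1 h. Detection reagent halts the reaction; luminescence measured after 20 min.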

Compound | Potency
O=C(O)COc1ccc(Cl)cc1Cl | inactive and 35.6 µM (active)
C[C@]12CCC(=O)C=C1CC[C@@H]1[C@@H]2CC[C@]2(C)C(=O)CC[C@@H]12 | inactive
CN(C)[C@@H]1C(=O)C(C(N)=O)=C(O)[C@@]2(O)C(=O)C3=C(O)c4c(O)cccc4[C@@](C)(O)[C@H]3[C@H](O)[C@@H]12 | inactive
CCC[N+]1(C)CCCC1 | inactive
CCCC[n+]1ccccc1 | inactive
CCCC[n+]1cccc(C)c1 | inactive
CCCC[n+]1ccc(C)cc1 | inactive and 449 nM (active)
CCCC[n+]1ccccc1C | inactive
CCCCCCCCn1cc[n+](C)c1 | 5.68 µM (active) [middle of 4 runs]
O=C(O)CC(O)(CC(=O)O)C(=O)O | inactive
CCCC[N+]1(C)CCCC1 | inactive
C1CCC(NC2CCCCC2)CC1 | 1.47 µM (active) and 252 nM (active) and 246 nM (active)
Nc1ccccc1 | inactive and 64.5 µM (active)
CCCCn1cc[n+](C)c1C | inactive
Cc1cc(Cl)ccc1N | 23 µM (active) and inactive and 22.4 µM (active)
COc1ccccc1N | 17.8 µM (active) and 35.7 µM (active) and 12.6 µM (active)
Cc1cc(Cl)ccc1OCC(=O)O | inactive

Target: Cytochrome P450 2C19 (Homo sapiens) (UniProt P33261)
Sequence (P33261 whole entry, looked up): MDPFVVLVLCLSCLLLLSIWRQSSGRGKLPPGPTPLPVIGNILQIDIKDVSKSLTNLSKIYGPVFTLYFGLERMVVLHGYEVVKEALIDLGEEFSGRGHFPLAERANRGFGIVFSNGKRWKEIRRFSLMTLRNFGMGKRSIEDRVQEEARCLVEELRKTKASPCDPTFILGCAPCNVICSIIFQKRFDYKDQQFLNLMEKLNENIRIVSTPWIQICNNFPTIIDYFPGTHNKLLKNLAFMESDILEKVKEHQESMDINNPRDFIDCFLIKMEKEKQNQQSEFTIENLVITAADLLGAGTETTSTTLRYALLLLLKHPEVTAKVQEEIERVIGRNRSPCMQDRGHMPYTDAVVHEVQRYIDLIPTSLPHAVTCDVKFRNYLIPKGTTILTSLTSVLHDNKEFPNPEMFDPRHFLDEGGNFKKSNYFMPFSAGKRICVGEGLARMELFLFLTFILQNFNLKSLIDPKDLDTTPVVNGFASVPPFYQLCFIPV
Assay: Cytochrome P450 Family 2 Subfamily C Member 19 (CYP2C19) small molecule antagonists: luciferase reporter qHTS assay (AID 1671197); note: nearly all actives have a fitted effect of over 65% in size; note: potency is the fitted concentration of half-maximal effect
Settings: P450-Glo CYP2C19 enzyme, luciferin luminescence, 1 h; series mostly up to 115 µM
Method in brief: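 Luminescent readout of CYP2C19 activity: luciferin product detected 20 min after adding detection reagent. Before that, compound and enzyme-substrate mix preincubated 10 min at room temperature; NADPH-regenerating system started a 1 h, 37C reaction. Ketoconazole as positive control.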

Compound | Potency
O=C(O)COc1ccc(Cl)cc1Cl | 70.7 µM (active) and inactive
C[C@]12CCC(=O)C=C1CC[C@@H]1[C@@H]2CC[C@]2(C)C(=O)CC[C@@H]12 | 8.79 µM (active) and 39.9 µM (active) and 30.9 µM (active)
COc1ccc(N)cc1 | 39.9 µM (active) [middle of 4 runs]
CN(C)[C@@H]1C(=O)C(C(N)=O)=C(O)[C@@]2(O)C(=O)C3=C(O)c4c(O)cccc4[C@@](C)(O)[C@H]3[C@H](O)[C@@H]12 | inactive
CCC[N+]1(C)CCCC1 | inactive
CCCCCCCCCCn1cc[n+](C)c1 | 40.3 µM (active) and 3.26 µM (active) and inactive
CCCC[n+]1ccccc1 | inactive
CCCCCC[n+]1ccccc1 | inactive
CCCC[n+]1cccc(C)c1 | inactive
CCCC[n+]1ccc(C)cc1 | inactive
CCCC[n+]1ccccc1C | inactive
CCCCCCCCn1cc[n+](C)c1 | 39.9 µM (active) and inactive
CCCC[N+]1(C)CCCC1 | inactive and 40.2 µM (active)
Nc1ccccc1 | 30.9 µM (active) and 36.3 µM (active) and inactive
CCCCCCn1cc[n+](C)c1 | inactive and 23.4 µM (active)
CCCCn1cc[n+](C)c1C | inactive
Cc1cc(Cl)ccc1N | 20.5 µM (active) and 31 µM (active) and 22.4 µM (active)
Cc1cc(Cl)ccc1OCC(=O)O | inactive and 39.9 µM (active)

Target: Cytochrome P450 2C9 (Homo sapiens) (UniProt P11712)
Sequence (P11712 whole entry, looked up): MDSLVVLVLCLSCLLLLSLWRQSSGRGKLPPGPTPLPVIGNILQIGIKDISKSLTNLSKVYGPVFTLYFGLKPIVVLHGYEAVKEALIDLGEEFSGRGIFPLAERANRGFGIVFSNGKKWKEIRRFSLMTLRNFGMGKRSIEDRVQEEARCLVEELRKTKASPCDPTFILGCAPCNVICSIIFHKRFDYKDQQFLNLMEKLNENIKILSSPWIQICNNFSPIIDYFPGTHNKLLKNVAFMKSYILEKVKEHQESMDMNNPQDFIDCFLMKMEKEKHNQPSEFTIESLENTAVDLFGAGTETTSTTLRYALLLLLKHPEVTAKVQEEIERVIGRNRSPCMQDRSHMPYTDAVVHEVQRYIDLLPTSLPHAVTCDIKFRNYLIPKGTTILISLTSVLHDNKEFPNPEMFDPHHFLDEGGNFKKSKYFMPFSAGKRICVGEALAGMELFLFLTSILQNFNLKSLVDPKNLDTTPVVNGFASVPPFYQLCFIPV
Assay: Cytochrome P450 Family 2 Subfamily C Member 9 (CYP2C9) small molecule antagonists: luciferase reporter qHTS assay (AID 1671198); note: nearly all actives have a fitted effect of over 50% in size; note: potency is the fitted concentration of half-maximal effect
Settings: P450-Glo CYP2C9 enzyme assay, luciferin luminescence; series mostly up to 115 µM
Method in brief: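 Enzyme-substrate mix preincubated with compound 10 min at room temperature; reaction started with NADPH regeneration solution, 1 h 37C. Luminescent luciferin product read after 20 min detection reagent.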

Compound | Potency
COc1ccc(N)cc1 | 39.9 µM (active)
CN(C)[C@@H]1C(=O)C(C(N)=O)=C(O)[C@@]2(O)C(=O)C3=C(O)c4c(O)cccc4[C@@](C)(O)[C@H]3[C@H](O)[C@@H]12 | 61.8 µM (active) and 39.6 µM (active)
CCC[N+]1(C)CCCC1 | inactive
CCCCCCCCCCn1cc[n+](C)c1 | 5.7 µM (active) and inactive and 32.6 µM (active)
CCCC[n+]1ccccc1 | inactive
CCCCCC[n+]1ccccc1 | inactive
CCCC[n+]1cccc(C)c1 | inactive
CCCC[n+]1ccc(C)cc1 | inactive and 22.3 µM (active)
CCCC[n+]1ccccc1C | inactive
CCCCCCCCn1cc[n+](C)c1 | inactive
CCCC[N+]1(C)CCCC1 | inactive
C1CCC(NC2CCCCC2)CC1 | inactive
Nc1ccccc1 | inactive and 40.7 µM (active)
CCCCCCn1cc[n+](C)c1 | inactive
CCCCn1cc[n+](C)c1C | inactive
Cc1cc(Cl)ccc1N | 28.9 µM (active) and 24.6 µM (active) and 25.2 µM (active)
COc1ccccc1N | inactive
CCCCCCCCCCCCn1cc[n+](C)c1 | 9.01 µM (active) and inactive and 64.3 µM (active)
